Measurements: PubChem BioAssay (NCATS)
Results filed as inconclusive are left out. Calls of active or inactive are those of the source. Calls follow the shape of the dose curve; as a rule, active = well fitted curve in the direction sought with a large enough effect; inconclusive = small, poorly fitted or top-dose-only effect, or another doubt; inactive = no such curve, though single readings can be large; an effect the other way counts as inactive or inconclusive.

What was measured:
[1] = target: Glutathione peroxidase 1 (Homo sapiens) (UniProt P07203); assay: Primary qHTS Assay for Inhibitors of Recombinant Selenoprotein Glutathione Peroxidase 1 (GPX1) (AID 1845191); also: nearly all actives have a fitted effect of over 65% in size; also: potency is read from the fitted curve at half-maximal effect; as to activity, negative = inhibition: % is scaled to controls: 0 for no effect and ±100 for the full control effect
Chain of Glutathione peroxidase 1 (Homo sapiens) (P07203 whole entry, looked up): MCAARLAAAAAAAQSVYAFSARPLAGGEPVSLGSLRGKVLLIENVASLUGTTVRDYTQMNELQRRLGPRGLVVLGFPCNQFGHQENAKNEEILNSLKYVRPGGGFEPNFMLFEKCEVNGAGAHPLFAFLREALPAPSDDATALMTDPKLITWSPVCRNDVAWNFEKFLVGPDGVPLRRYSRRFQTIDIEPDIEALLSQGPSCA
Procedure, shortened: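 GR-coupled readout: NADPH consumption tracked by fluorescence, ex 340/em 450 nm, at t=0 and after 15 min at RT. Final mix 10 nM GPX1, 1 mM GSH, 0.5 mM CHP, 0.5 mM NADPH, 100 nM GR, 0.01% BSA, following 30 min enzyme–compound preincubation.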

[2] = target: Phospholipid hydroperoxide glutathione peroxidase GPX4 (Homo sapiens) (UniProt P36969); assay: Primary qHTS Assay for Inhibitors of Recombinant Selenoprotein Glutathione Peroxidase 4 (GPX4) (AID 1845192); also: nearly all actives have a fitted effect of over 65% in size; also: potency is read from the fitted curve at half-maximal effect; as to activity change, negative = inhibition: series mostly up to about 50 µM; % is scaled to controls: 0 for no effect and ±100 for the full control effect
Chain of Phospholipid hydroperoxide glutathione peroxidase GPX4 (Homo sapiens) (P36969 whole entry, looked up): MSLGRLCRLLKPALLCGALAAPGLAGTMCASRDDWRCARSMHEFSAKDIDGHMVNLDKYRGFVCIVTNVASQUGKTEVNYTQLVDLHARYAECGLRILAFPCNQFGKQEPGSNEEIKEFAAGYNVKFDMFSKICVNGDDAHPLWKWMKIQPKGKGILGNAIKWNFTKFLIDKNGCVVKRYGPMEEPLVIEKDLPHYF
Procedure, shortened: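 Steps: GPX4 plus compound, 30 min RT; add GR/GSH/NADPH master mix; start with cumene hydroperoxide; read 340/450 nm fluorescence at 0 and 15 min. Finals were 200 nM GPX4, 1 mM GSH, 0.5 mM CHP, 0.5 mM NADPH, 100 nM GR.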

[3] = target: Luciferin 4-monooxygenase (Photinus pyralis) (UniProt P08659); assay: Primary firefly luciferase (FLuc) qHTS assay for identification of artifact compounds. (AID 1845220); also: nearly all actives have a fitted effect of over 60% in size; also: potency is read from the fitted curve at half-maximal effect;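 as to activity change, negative = inhibition: series mostly up to about 54 µM; plate controls were DMSO vehicle for no effect and no enzyme for full effect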
Procedure, shortened: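 Enzymatic FLuc inhibition assay: compounds pre-exposed to luciferin/ATP (10 uM each) for 15 min, then purified P. pyralis enzyme at 10 nM added. Read-out: luminescence at 5 min.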

[4] = Primary fluorescence-based thiol-reactive (MSTI) qHTS assay for identification of artifact compounds. (AID 1845221); also: nearly all actives have a fitted effect of over 65% in size; also: potency is read from the fitted curve at half-maximal effect;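 as to activity change, negative = thiol reactive: series mostly up to about 54 µM; thiol-reactive compounds lower the probe fluorescence signal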
Procedure, shortened: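 Thiol-reactive compounds detected by quenching of 4 uM MSTI fluorescence (525/598 nm) after 1 h room-temperature dark incubation in PBS pH 7.4, 2% DMSO. qHTS titration; percent inhibition Hill-fitted against Acetyl-MSTI/MSTI controls.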

[5] = tested on: Nanoluciferase (engineered Oplophorus gracilirostris luciferase); assay: Primary Nanoluciferase (NLuc) qHTS assay for identification of artifact compounds. (AID 1845222); also: potency is read from the fitted curve at half-maximal effect;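 as to activity, negative = inhibition: NLuc secreted into diluted conditioned medium of S16 cells; series mostly up to about 54 µM; 0% = DMSO and -100% = no enzyme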
Procedure, shortened: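 S16 cell supernatant NLuc, 1:55; cpds qHTS; 15 min RT dark; Nano-Glo substrate 1:100, 5 min; luminescence; Hill fit of % inhibition.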

[6] = Primary redox qHTS assay for identification of artifact compounds. (AID 1845223);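 also: 0% = DMSO and 100% = reference compound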
Procedure, shortened: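 Redox-cycling detection via DTT (250 uM final) oxidation coupled to Amplex Red (25 uM)/HRP (250 mU/mL) in HBSS. 15 min preincubation plus 30 min after DTT, room temperature. Ex/Em 525/598 nm; 4-parameter Hill fit against DMSO and 10 uM DA3003.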

Cc1ccc(S(=O)(=O)N2CCC[C@H]2c2ccc(F)cc2)cc1
inactive: Potency [1] | Potency [2] | Potency [3] | Potency [4] | Potency [5] | Potency [6]

CC(C)c1noc(C2CCN(c3ncnc(Nc4ccc(S(C)(=O)=O)cc4F)c3[N+](=O)[O-])CC2)n1
inactive: Potency [1] | Potency [2] | Potency [3] | Potency [4] | Potency [5] | Potency [6]

CC1(C)CC[C@]23CO[C@@]4(CCC5[C@@]6(C)CC[C@H](O[C@@H]7OC[C@H](O[C@@H]8O[C@H](CO)[C@@H](O)[C@H](O)[C@H]8O[C@@H]8OC[C@@H](O)[C@H](O)[C@H]8O)[C@H](O)[C@H]7O)[C@@](C)(CO)C6CC[C@@]5(C)[C@]4(C)CC2=O)[C@@H]3C1 (some centres undefined)
inactive: Potency [1] | Potency [2] | outcome [3] inactive [at 11.6 µM] | activity change, negative = thiol reactive [4] 249% [at 11.5 µM] | activity, negative = inhibition [5] 3.95% [at 11.6 µM] | redox activity (% of DA3003) [6] -0.913% [at 11.5 µM]

C=CC(=O)N1CC(N2CCN(C(=O)CNc3cc(C4CC4)c(Cl)cc3O)CC2)C1
active: Potency [4] 2670 nM
inactive: Potency [1] | Potency [2] | Potency [3] | Potency [5] | Potency [6]

CC(=O)O[C@@H]1C[C@@]2(C)C(CC[C@]3(C)C2CC=C2C4CC(C)(C)CC[C@]4(C(=O)O)CC[C@]23C)C(C)(C)[C@H]1O (some centres undefined)
inactive: Potency [1] | Potency [2] | Potency [3] | Potency [4] | Potency [5] | Potency [6]

Nc1ncnc2c1nc(Cl)n2C1OC2COP(=O)(O)OC2C1O (centres undefined)
inactive: Potency [1] | Potency [2] | Potency [3] | Potency [4] | Potency [5] | Potency [6]

Cc1ccc(N2CCN(S(=O)(=O)N3CCCCC3)CC2)c(C)c1
inactive: Potency [1] | Potency [2] | Potency [3] | Potency [4] | Potency [5] | Potency [6]

C/C=C/C=C/C=C/C(=O)O[C@@H]1C=C(CO)C(O)(C(=O)OC)[C@@]2(C)CCCC(C)(C)C12 (some centres undefined)
inactive: Potency [1] | Potency [2] | Potency [3] | Potency [4] | Potency [5] | Potency [6]

Cc1nc2c(C(F)(F)F)cccc2nc1-c1ccc(-c2cccc(S(C)(=O)=O)c2)cc1
inactive: Potency [1] | Potency [2] | Potency [3] | Potency [4] | Potency [5] | Potency [6]

CCOc1ccc(Cc2nc(-c3c(C)nc4ccccn34)cs2)cc1
inactive: Potency [1] | Potency [2] | Potency [3] | Potency [5] | Potency [6]
active: Potency [4] 1680 nM

COc1cc(N2CCOCC2)ccc1NC(=O)c1csc(-c2cccnc2)n1
active: Potency [4] 2380 nM
inactive: Potency [1] | Potency [2] | Potency [3] | Potency [5] | Potency [6]

CC(=O)OC[C@]12[C@H](OC(C)=O)[C@H](OC(=O)c3ccccc3)[C@@H]3[C@@H](OC(C)=O)[C@]1(OC3(C)C)[C@H](C)C[C@H](OC(C)=O)[C@@H]2OC(=O)c1ccccc1
inactive: Potency [1] | Potency [2] | Potency [3] | Potency [4] | Potency [5] | Potency [6]

c1cc(-c2cnn3cc(-c4ccc(N5CCNCC5)cc4)cnc23)c2cccnc2c1
inactive: Potency [1] | Potency [2] | Potency [3] | Potency [4] | Potency [5] | Potency [6]

Cc1noc(-c2ccc(-c3ccc(CC(=O)O)cc3)cc2)c1NC(=O)O[C@H](C)c1ccccc1Cl
active: Potency [5] 9530 nM
inactive: Potency [1] | Potency [2] | Potency [3] | Potency [4] | Potency [6]

COc1ccc(-c2cc3onc(-c4ccncc4)c3c(=O)n2C)cc1
active: Potency [3] 1900 nM
inactive: Potency [1] | Potency [2] | Potency [4] | Potency [5] | Potency [6]

CC1=C2C[C@@]3(C)C(CCC[C@@H]3C)C(O)C2OC1=O (some centres undefined)
inactive: Potency [1] | Potency [2] | Potency [3] | Potency [4] | Potency [5] | Potency [6]

COc1ccc(-c2ccc3c(N4CCOCC4C)nc(N4CCOCC4C)nc3n2)cc1CO (centres undefined)
active: Potency [1] 18000 nM | Potency [2] 10100 nM
inactive: Potency [3] | Potency [4] | Potency [5] | Potency [6]

CC1OC(OC2C(O)COC(O[C@@H]3[C@@H](O)[C@@H](O)[C@H](OC4C(OC(=O)[C@]56CCC(C)(C)CC5C5=CCC7[C@@]8(C)C[C@H](O)[C@H](OC9OC(CO)C(O)C(O)C9O)[C@@](C)(CO)C8[C@H](O)C[C@@]7(C)[C@]5(C)CC6)OCC(O)C4O)O[C@H]3C)C2O)C(O)C(O)C1O (some centres undefined)
inactive: activity, negative = inhibition [1] -4.86% [at 9.52 µM] | activity change, negative = inhibition [2] -9.45% [at 9.73 µM] | activity change, negative = inhibition [3] -14.3% [at 11.6 µM] | activity change, negative = thiol reactive [4] 417% [at 11.5 µM] | activity, negative = inhibition [5] -5.56% [at 11.6 µM] | redox activity (% of DA3003) [6] 3.65% [at 11.5 µM]

COc1c(C)cc(NC(=O)c2nn(Cc3ccc(F)cc3)c3c2CN(C(=O)c2ccc[nH]2)C[C@]3(C)C(N)=O)cc1C
inactive: Potency [1] | Potency [2] | activity change, negative = inhibition [3] 2.65% [at 11.6 µM] | activity change, negative = thiol reactive [4] 108% [at 11.5 µM] | activity, negative = inhibition [5] 0.489% [at 11.6 µM] | redox activity (% of DA3003) [6] 7.9% [at 11.5 µM]

CC1(C)OC[C@H](NC(=O)Nc2ccc(Br)cc2Br)[C@H](c2ccccc2)O1
inactive: Potency [1] | Potency [2] | Potency [3] | Potency [4] | Potency [5] | Potency [6]

Cc1ccc(C)c(NS(=O)(=O)c2cc(C(=O)Nc3ccccc3-c3ccccc3)ccc2C)c1
inactive: Potency [1] | Potency [2] | Potency [3] | Potency [4] | Potency [5] | Potency [6]

O=C(Nc1ccccc1)N1CCN(c2nc(-c3ccccc3)ns2)CC1
inactive: Potency [1] | Potency [2] | Potency [3] | Potency [4] | Potency [5] | Potency [6]

C[C@@H](O[C@H]1OCCN(Cc2nn(P(=O)(O)O)c(=O)[nH]2)[C@H]1c1ccc(F)cc1)c1cc(C(F)(F)F)cc(C(F)(F)F)c1
inactive: Potency [1] | Potency [2] | Potency [3] | Potency [4] | Potency [5] | Potency [6]

COc1ccc(Oc2c(Cl)cnn(-c3cc(C)cc(C)c3)c2=O)cc1
inactive: Potency [1] | Potency [2] | Potency [3] | Potency [4] | Potency [5] | Potency [6]
